Measurements from PubChem BioAssay AID1347131 (National Center for Advancing Translational Sciences (NCATS), 2019).
About 2,000 (0.49%) of roughly 410,000 compounds were called active. Inconclusive results (about 8%) are left out. This is one part of a sample in which actives are shown more often than they occur. Values without a mark were called inactive. Calls follow the shape of the full dose curve; tested in HEK293 reporter line.

experiment: qHTS Assay for Foot and Mouth Disease Virus Antivirals: Primary Screen against the MLPCN compound library; conditions: FMDV antiviral cell-based qHTS; series mostly up to 57.9 µM; activity, negative = inhibition: at the top concentration; also: nearly all actives have a fitted effect of over 55% in size
Potency is read from the fitted curve at half-maximal effect.

SMILES | activity, negative = inhibition [%] | Potency
CCC1CCCCN1CCCCOc1cccc(Cl)c1 (configuration not stated) | -32.7 | –
COc1ccc(OC)c(S(=O)(=O)Nc2ccc(F)cc2)c1 | 125 | –
CC1(C)Cc2ccccc2-c2nnc(-c3ccc4ccccc4n3)n21 | -33.4 | –
O=S(=O)(N/N=C\c1cccc(F)c1)c1ccccc1 | 113 | –
N#CC(=C=[N-])c1nc2ccccc2nc1-[n+]1ccccc1 | -31.6 | –
CCN1CCN(c2cc(-c3ccccc3)nc3cc(-c4cccc(F)c4)nn23)CC1 | -31.5 | –
COC(=O)c1[nH]c2ccc(C)cc2c1NC(=O)CN1CCN(c2ccccc2)CC1 | -25.1 | –
O=C(CSc1nc2ccccc2[nH]1)c1ccc(Cl)s1 | 38.3 | –
CCOc1ccc(S(=O)(=O)N2CCN(C(=O)c3cc(C4CC4)nn3-c3ccccc3)CC2)cc1 | -36.7 | –
O=C1NC(=O)N(c2ccc3c(c2)OCO3)C(=O)/C1=C/c1ccsc1 | -40.4 | –
Cc1ccc2nc(NC(=O)c3ccco3)sc2c1 | – | 12.6 µM (active)
Cc1cc(=O)[nH]c(N/N=C/C2=C(N3CCOCC3)C(=C\c3ccc(Cl)cc3)/CC2)n1 | -36.7 | –
CN1/C(=C\C(=O)c2ccco2)C(C)(C)c2ccccc21 | -42.8 | –
CCOc1cccc2cc(C(=O)NC(C)c3ccccc3)c(=N)oc12 (configuration not stated) | -32 | –
O=C(Nc1ccc(NC(=O)c2cc3ccccc3o2)cc1)c1ccc2c(c1)OCCO2 | -26.3 | –
COc1ccc(C(=O)NCc2cc(C)nc3ccccc23)cc1 | -41.5 | –
CCOc1ccc2nc(NC(=O)c3ccccn3)sc2c1 | – | 12.6 µM (active)
COc1ccc(N(C)S(=O)(=O)c2cccc(C(=O)Nc3nc(C)c(C(C)=O)s3)c2)cc1 | -50.3 | –
CC1=C/C(=C(/c2cc(C)c(O)c(Br)c2)c2ccccc2S(=O)(=O)O)C=C(Br)C1=O | – | 17.8 µM (active)
COc1cc(CNc2ncnc3c2ncn3[C@H]2CN(Cc3ccc(F)cc3)C[C@@H](CO)O2)cc(OC)c1OC | -34 | –
CCN(CC)S(=O)(=O)c1cc(-c2nnc(Nc3ccc(OC)c(C(N)=O)c3)c3ccccc23)ccc1C | -31 | –
CCn1c(SCCOc2ccc(Cl)cc2)nnc1-c1cccs1 | -32.5 | –
OCCCCCNc1ncnc2ccccc12 | -38.3 | –
Cc1cc(Br)cc(C)c1OCC(=O)NNC(=O)c1cccs1 | -38.5 | –
CCOc1ccc(S(=O)(=O)N2CCC(n3c(C)nc4cccnc43)CC2)cc1 | -46.6 | –
CN(C)c1ccc(N=Nc2ccc3ncccc3c2)cc1 | – | 20 µM (active)
CC(C)(C)n1ncc2c(=O)n(Cc3c(Cl)cccc3Br)cnc21 | -48.1 | –
